Results: PubChem BioAssay (NCATS)
Values without a mark were called inactive. Records with an inconclusive call do not appear. Entries that show only a call come without a potency. Calls of active or inactive are those of the source. Unless noted, calls follow the shape of the dose curve; as a rule, active = well fitted curve in the direction sought with a large enough effect; inconclusive = small, poorly fitted or top-dose-only effect, or another doubt; inactive = no such curve, though single readings can be large; an effect the other way counts as inactive or inconclusive.

What was measured:
[1] = biological target: Rap guanine nucleotide exchange factor 3 (Homo sapiens) (UniProt O95398); test: Confirmatory qHTS for antagonist of cAMP-regulated guanine nucleotide exchange factor 3 (EPAC1) (AID 1645880); conditions: EPAC1 Rap1B-BODIPY-GDP exchange, fluorescence; activity, negative = inhibition: at 115 µM (top of the series); also: nearly all actives have a fitted effect of over 55% in size; also: potency is read from the fitted curve at half-maximal effect
How it was run: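 Released BODIPY-GDP fluoresces less than Rap1-bound BODIPY-GDP; the signal is followed at 480/540 nm at 5-min intervals over 30 min, after 5 min at room temperature. Reactions contain 100 nM EPAC1, 250 nM RAP1B-BODIPY-GDP and 50 uM GDP; results are normalized to ATA and DMSO.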

[2] = biological target: Rap guanine nucleotide exchange factor 4 (Homo sapiens) (UniProt Q8WZA2); test: Confirmatory qHTS for agonist of cAMP-regulated guanine nucleotide exchange factor 4 (EPAC2) (AID 1645884);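 also: nucleotide exchange releases bodipy-GDP from Rap1 and this lowers its fluorescence; nearly all actives have a fitted effect of over 65% in size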; also: potency is read from the fitted curve at half-maximal effect
[3] = biological target: Rap guanine nucleotide exchange factor 4 (Homo sapiens) (UniProt Q8WZA2); test: Confirmatory qHTS for antagonist of cAMP-regulated guanine nucleotide exchange factor 4 (EPAC2) (AID 1645885); also: nearly all actives have a fitted effect of over 25% in size; also: potency is read from the fitted curve at half-maximal effect
[4] = biological target: Rap guanine nucleotide exchange factor 3 (Homo sapiens) (UniProt O95398); test: Counterscreen qHTS for antagonist of cAMP-regulated guanine nucleotide exchange factor 3 (EPAC1) (AID 1645888)
How it was run: (§1)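 Rap1B–BODIPY-GDP (250 nM) with 50 uM GDP; compounds pin-transferred to 9.74 nM–152 uM final (activator) or from 7.32 nM upwards (inhibitor). Fluorescence Ex/Em 480/540 nm read at 5 and 30 min, then after adding cAMP or buffer, at room temperature.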

[5] = biological target: Cytochrome P450 1A2 (Homo sapiens) (UniProt P05177); test: p450-cyp1a2 (AID 410; calls by dose curve; also: potency is read from the fitted curve at half-maximal effect)
How it was run: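 Read-out is luminescence from luciferin produced by CYP1A2 demethylation of Luciferin-ME (100uM, at Km). Detection reagent stopped the 60 min NADPH-dependent reaction; signals were normalized to 57 uM furafylline.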

[6] = biological target: Glucocorticoid receptor (Homo sapiens) (UniProt P04150); test: GR-GFP Redistribution (AID 450;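 active = compounds whose dose series gives a full or clear partial fitted curve of increased nuclear translocation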; also: potency is read from the fitted curve at half-maximal effect); conditions: U2OS GR-GFP nuclear translocation, laser cytometry, 2 h
[7] = biological target: Glucocorticoid receptor (Homo sapiens) (UniProt P04150); test: GR-EFC Redistribution (AID 451; calls by dose curve; also: potency is read from the fitted curve at half-maximal effect); conditions: CHO-K1 GR-EFC translocation, beta-gal luminescence, 2 h
How it was run: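 CHO-K1 cells expressing nuclear EA and GR-ED fragments of b-gal; compounds titrated up to 46 uM final, 2 h at 37 C. GR nuclear translocation read as complemented b-gal luminescence after 1 h RT detection.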

[8] = biological target: Mitogen-activated protein kinase 10 (Mus musculus) (UniProt Q61831); test: JNK3 AlphaScreen Assay (AID 530; active = well fitted curve in either direction with a large enough effect, not every such curve was filed as active;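 also: kinase came from lysate of stimulated human HepG2 cells; potency is read from the fitted curve at half-maximal effect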)
How it was run: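 HepG2 lysate (IL-1b/TNFa pre-activated) + biotin-GST-cJun 1-79 + anti-pSer73 cJun; cpd titration, 15 min RT; ATP 10 uM start; Tris pH 7.6, MgCl2, DTT, vanadate; beads in EDTA buffer; AlphaScreen.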

[9] = biological target: Cytochrome P450 2C9 (Homo sapiens) (UniProt P11712); test: qHTS Assay for Inhibitors and Substrates of Cytochrome P450 2C9 (AID 883); also: potency is read from the fitted curve at half-maximal effect; nearly all actives have a fitted effect of over 60% in size
How it was run: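 10nM CYP2C9 + 100uM Luciferin-H (=KM), 25mM KPO4; cpd 10 min 37C; NADPH regen, 60 min 37C; stop/detect with P450 Glo-Buffer 20 min; luminescence. Norm. to 57uM sulphaphenazole as full inhibition.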

[10] = biological target: Cytochrome P450 3A4 (Homo sapiens) (UniProt P08684); test: qHTS Assay for Inhibitors and Substrates of Cytochrome P450 3A4 (AID 884); also: potency is read from the fitted curve at half-maximal effect; nearly all actives have a fitted effect of over 50% in size
How it was run: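 Luminescent readout of luciferin produced by CYP3A4 (20 nM) dealkylation of Luciferin-PPXE, 25 uM (its KM). NADPH-driven reaction ran 60 min at RT after 10 min compound preincubation; data scaled to 57 uM ketoconazole as 100% inhibition.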

[11] = biological target: Cytochrome P450 3A4 (Homo sapiens) (UniProt P08684); test: qHTS Assay for Activators of Cytochrome P450 3A4 (AID 885); also: nearly all actives have a fitted effect of over 65% in size
How it was run: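 Luminescent readout of luciferin formed from 25 uM Luciferin-PPXE (KM level) by 20 nM CYP3A4 in 200 mM KPO4, with 60 min NADPH-driven reaction at room temperature after 10 min compound exposure. Ketoconazole (57 uM) defined 100% inhibition.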

[12] = biological target: Cytochrome P450 2D6 (Homo sapiens) (UniProt P10635); test: qHTS Assay for Inhibitors and Substrates of Cytochrome P450 2D6 (AID 891); also: potency is read from the fitted curve at half-maximal effect; nearly all actives have a fitted effect of over 60% in size
How it was run: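 Luminescent read-out of luciferin formed by 5 nM human CYP2D6 demethylating 30 uM Luciferin-ME EGE (Km level) over 60 min at room temperature after NADPH regeneration addition. Data normalized to full inhibition by 1.43 uM quinidine.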

[13] = biological target: Cytochrome P450 2C19 (Homo sapiens) (UniProt P33261); test: qHTS Assay for Inhibitors and Substrates of Cytochrome P450 2C19 (AID 899); also: potency is read from the fitted curve at half-maximal effect; nearly all actives have a fitted effect of over 60% in size
How it was run: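 Luminescent read-out of luciferin formed from Luciferin-H EGE (10uM, equal to KM). Enzyme 5nM in 50mM KPO4; compound added, 10 min at 37C, then NADPH regenerating system for 60 min at 37C. Full inhibition defined by 57uM ketoconazole.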

[14] = biological target: DNA dC->dU-editing enzyme APOBEC-3G (Homo sapiens) (UniProt Q9HC16); test: qHTS for inhibitors of Vif-A3G interactions: Validation (AID 588379)
How it was run: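 Yellow fluorescence (Ex 488, Em 500-530) of Vif-coexpressing HeLa A3G-eYFP cells, scanned by Acumen cytometer, reports blocked A3G degradation. Cells plated at 700/well overnight at 37 deg C before compound addition, then a further overnight compound incubation at 37 deg C.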

[15] = biological target: Rap guanine nucleotide exchange factor 3 (Homo sapiens) (UniProt O95398); test: Confirmatory qHTS for agonist of cAMP-regulated guanine nucleotide exchange factor 3 (EPAC1) (AID 1645881);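 also: EPAC1 catalysed release of BODIPY-GDP from Rap1B seen as fluorescence loss; nearly all actives have a fitted effect of over 75% in size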
[16] = biological target: Rap guanine nucleotide exchange factor 3 (Homo sapiens) (UniProt O95398); test: Counterscreen qHTS for agonist of cAMP-regulated guanine nucleotide exchange factor 3 (EPAC1) (AID 1645889); also: nearly all actives have a fitted effect of over 40% in size
How it was run: as §1

Sequence of Rap guanine nucleotide exchange factor 3 (Homo sapiens) (O95398 whole entry, looked up): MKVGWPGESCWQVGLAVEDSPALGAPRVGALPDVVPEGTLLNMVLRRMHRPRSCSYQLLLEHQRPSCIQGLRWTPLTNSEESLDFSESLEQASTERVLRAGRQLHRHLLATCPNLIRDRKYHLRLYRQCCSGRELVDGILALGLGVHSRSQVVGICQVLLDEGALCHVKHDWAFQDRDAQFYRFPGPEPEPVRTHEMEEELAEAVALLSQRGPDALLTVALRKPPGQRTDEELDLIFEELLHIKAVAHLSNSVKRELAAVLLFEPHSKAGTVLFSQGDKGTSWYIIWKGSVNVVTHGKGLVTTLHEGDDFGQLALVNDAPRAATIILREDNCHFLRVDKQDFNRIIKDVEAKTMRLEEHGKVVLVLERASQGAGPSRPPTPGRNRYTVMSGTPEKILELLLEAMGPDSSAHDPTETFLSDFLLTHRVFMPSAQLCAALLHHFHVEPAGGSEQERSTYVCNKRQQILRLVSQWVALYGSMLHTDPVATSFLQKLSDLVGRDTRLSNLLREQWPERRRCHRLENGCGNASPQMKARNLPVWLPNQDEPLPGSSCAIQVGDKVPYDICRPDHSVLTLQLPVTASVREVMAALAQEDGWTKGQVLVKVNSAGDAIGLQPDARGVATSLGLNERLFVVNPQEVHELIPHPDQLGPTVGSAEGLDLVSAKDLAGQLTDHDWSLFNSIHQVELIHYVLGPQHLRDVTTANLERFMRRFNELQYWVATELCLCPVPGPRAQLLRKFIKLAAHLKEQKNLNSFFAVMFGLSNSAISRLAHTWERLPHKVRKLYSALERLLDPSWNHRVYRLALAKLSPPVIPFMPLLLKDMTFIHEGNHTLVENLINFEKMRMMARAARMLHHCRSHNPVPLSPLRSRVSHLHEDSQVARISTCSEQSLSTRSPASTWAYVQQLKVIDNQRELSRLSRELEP
Sequence of Rap guanine nucleotide exchange factor 4 (Homo sapiens) (Q8WZA2 whole entry, looked up): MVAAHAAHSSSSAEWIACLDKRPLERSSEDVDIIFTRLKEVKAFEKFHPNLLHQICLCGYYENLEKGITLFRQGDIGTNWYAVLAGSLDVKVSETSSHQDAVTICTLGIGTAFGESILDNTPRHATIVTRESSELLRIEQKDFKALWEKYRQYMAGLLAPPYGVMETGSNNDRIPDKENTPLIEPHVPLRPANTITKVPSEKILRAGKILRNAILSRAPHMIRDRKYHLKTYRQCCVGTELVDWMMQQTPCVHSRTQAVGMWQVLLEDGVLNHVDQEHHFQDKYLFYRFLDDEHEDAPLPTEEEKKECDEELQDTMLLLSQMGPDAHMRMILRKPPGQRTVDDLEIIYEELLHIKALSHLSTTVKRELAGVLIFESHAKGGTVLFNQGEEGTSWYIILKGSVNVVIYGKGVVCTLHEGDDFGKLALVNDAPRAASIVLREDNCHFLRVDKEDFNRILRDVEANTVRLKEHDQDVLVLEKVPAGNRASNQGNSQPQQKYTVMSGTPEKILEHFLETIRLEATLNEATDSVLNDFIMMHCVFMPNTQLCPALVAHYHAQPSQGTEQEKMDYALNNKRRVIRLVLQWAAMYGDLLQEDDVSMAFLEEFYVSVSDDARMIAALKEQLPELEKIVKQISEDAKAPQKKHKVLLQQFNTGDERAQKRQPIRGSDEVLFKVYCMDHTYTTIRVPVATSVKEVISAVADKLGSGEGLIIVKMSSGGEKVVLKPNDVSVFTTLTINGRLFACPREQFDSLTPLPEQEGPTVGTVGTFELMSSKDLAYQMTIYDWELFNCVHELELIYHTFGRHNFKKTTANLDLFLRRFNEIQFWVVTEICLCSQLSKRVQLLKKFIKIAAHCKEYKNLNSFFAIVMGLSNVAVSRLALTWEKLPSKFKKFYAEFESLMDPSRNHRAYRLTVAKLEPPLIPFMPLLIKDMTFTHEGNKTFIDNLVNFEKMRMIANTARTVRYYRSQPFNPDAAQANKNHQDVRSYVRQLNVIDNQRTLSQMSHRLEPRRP
Sequence of Glucocorticoid receptor (Homo sapiens) (P04150 whole entry, looked up, the tested form may be a part): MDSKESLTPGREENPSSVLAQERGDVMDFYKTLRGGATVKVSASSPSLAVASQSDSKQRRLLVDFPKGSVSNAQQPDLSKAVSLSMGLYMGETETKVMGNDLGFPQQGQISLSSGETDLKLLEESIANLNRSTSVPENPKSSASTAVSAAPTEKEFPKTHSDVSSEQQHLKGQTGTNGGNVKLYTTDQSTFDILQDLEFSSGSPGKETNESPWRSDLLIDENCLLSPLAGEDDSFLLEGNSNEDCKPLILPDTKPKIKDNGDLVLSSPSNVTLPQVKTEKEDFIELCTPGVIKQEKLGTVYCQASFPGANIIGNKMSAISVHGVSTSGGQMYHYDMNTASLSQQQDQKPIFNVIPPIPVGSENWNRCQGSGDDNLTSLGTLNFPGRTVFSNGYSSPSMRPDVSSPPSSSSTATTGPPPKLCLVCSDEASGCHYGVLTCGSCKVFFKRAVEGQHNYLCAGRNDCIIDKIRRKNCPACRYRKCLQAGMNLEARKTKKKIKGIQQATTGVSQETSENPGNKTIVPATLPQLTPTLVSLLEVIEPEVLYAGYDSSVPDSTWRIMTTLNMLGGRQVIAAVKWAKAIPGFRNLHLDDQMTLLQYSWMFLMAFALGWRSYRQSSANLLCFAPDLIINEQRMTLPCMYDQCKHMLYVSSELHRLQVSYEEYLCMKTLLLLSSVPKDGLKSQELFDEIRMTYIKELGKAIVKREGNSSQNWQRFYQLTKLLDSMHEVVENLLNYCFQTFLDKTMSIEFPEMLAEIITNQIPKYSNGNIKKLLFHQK
Sequence of Cytochrome P450 3A4 (Homo sapiens) (P08684 whole entry, looked up): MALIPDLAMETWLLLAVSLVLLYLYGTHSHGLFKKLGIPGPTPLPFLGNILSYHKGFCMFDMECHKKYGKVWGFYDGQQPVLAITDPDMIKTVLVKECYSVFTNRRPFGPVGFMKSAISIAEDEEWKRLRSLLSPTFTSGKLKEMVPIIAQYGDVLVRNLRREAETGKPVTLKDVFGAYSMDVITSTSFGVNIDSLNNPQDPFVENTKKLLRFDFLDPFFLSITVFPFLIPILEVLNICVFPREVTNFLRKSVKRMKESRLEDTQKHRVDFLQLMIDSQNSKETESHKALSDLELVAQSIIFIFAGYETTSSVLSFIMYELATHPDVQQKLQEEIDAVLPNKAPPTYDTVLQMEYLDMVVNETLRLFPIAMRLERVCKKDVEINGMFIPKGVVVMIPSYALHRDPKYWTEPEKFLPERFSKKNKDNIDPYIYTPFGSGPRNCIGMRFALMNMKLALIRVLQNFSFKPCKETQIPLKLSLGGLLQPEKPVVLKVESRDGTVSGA
Sequence of Cytochrome P450 2C19 (Homo sapiens) (P33261 whole entry, looked up): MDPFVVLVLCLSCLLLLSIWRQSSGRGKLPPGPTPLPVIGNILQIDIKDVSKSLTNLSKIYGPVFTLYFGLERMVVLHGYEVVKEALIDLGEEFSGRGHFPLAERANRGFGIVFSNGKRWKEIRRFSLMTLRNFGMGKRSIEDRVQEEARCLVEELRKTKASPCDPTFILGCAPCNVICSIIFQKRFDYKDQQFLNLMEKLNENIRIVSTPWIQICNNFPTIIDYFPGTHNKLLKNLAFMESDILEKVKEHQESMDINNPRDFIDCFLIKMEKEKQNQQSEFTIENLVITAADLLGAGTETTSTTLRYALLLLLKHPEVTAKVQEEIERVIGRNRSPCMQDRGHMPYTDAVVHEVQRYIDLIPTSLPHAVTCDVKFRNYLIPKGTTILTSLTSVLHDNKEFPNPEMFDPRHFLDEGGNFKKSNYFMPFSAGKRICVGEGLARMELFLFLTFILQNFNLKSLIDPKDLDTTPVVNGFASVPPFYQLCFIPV
Sequence of Cytochrome P450 2D6 (Homo sapiens) (P10635 whole entry, looked up): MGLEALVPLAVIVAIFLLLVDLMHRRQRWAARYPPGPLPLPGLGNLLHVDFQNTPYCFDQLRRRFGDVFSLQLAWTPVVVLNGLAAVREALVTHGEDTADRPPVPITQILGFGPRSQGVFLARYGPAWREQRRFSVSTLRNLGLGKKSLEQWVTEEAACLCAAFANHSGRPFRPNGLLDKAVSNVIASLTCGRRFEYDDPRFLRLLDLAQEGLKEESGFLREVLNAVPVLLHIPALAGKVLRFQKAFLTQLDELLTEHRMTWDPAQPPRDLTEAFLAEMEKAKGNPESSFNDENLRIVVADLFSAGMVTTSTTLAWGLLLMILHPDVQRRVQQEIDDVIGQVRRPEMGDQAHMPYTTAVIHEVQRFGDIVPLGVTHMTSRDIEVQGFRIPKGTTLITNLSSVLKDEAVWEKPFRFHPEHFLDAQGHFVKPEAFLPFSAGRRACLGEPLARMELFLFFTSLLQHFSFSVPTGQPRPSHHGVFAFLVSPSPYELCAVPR
Sequence of Cytochrome P450 2C9 (Homo sapiens) (P11712 whole entry, looked up): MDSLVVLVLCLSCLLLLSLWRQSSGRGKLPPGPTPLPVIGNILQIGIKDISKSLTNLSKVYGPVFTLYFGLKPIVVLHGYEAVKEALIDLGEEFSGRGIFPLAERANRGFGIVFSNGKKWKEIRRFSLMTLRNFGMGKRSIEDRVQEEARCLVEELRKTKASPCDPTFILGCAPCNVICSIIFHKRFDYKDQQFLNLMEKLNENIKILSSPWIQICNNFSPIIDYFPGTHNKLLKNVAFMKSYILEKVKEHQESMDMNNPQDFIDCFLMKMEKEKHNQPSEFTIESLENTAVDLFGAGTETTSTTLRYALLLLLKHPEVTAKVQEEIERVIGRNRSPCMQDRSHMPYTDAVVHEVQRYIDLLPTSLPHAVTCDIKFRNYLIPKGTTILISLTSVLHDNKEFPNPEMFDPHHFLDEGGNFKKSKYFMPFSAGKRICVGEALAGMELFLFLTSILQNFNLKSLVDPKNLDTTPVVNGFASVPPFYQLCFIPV

Q: Which Potency [1] does the source give for `Cc1cccc(C(C)C)c1-n1nnnc1-c1ccccc1` here?
A: inactive

Q: And the activation [2]?
A: 6.22% [at 17.1 µM, percent relative to cAMP agonist control]

Q: And the Potency [3]?
A: 3.01 µM (active)

Q: What about the activity change, negative = inhibition [4] of the same compound?
A: -11.8% [at 30.8 µM]

Q: With `COc1cc2cc3c4c(cc(OC)c(OC)c4c2cc1OC)CCN3C` as the compound, how does the Potency [5] read?
A: 0.0794 µM (active)

Q: What about the Potency [6] of the same compound?
A: > 46 µM

Q: What about the Potency [7] of the same compound?
A: > 46 µM

Q: And the Potency [8]?
A: 0.158 µM (active)

Q: What about the Potency [9] of the same compound?
A: 0.794 µM (active)

Q: What about the Potency [10] of the same compound?
A: 3.98 µM (active)

Q: And the outcome [11]?
A: inactive

Q: What about the Potency [12] of the same compound?
A: 3.98 µM (active)

Q: What about the Potency [13] of the same compound?
A: 0.0501 µM (active)

Q: What about the outcome [14] of the same compound?
A: inactive

Q: And the Potency [1]?
A: inactive

Q: What about the Potency [15] of the same compound?
A: inactive

Q: `Cc1ccc(S(=O)(=O)N2[C@@H](c3ccc(C(C)(C)C)cc3)C(C(=O)O)=CC[C@H]2c2cccc(Cl)c2)cc1` was tested. Which Potency [1] did it give?
A: 47.8 µM (active)

Q: What about the Potency [15] of the same compound?
A: inactive

Q: What about the Potency [16] of the same compound?
A: inactive

Q: What does the source list for `COC(=O)c1cc(C(=O)c2ccc(Cl)cc2)n2c(=O)/c(=C\N(C)C)sc12`?
A: Potency [1]: inactive; Potency [2]: 100 µM (active); Potency [3]: inactive

Q: Which Potency [1] does the source give for `COc1cc2c(c(OC)c1OC)C(c1ccc(C)cc1)CC(=O)O2` (stereo unspecified) here?
A: inactive

Q: What about the activation [2] of the same compound?
A: 3.46% [at 17.1 µM, percent relative to cAMP agonist control]

Q: What about the Potency [3] of the same compound?
A: inactive

Q: What about the activity change, negative = inhibition [4] of the same compound?
A: 6.91% [at 30.8 µM]

Q: For `CC(C)(C)C1CCc2c(sc(NC(=O)CCC(=O)O)c2C(=O)Nc2ccccc2C(F)(F)F)C1` (stereo unspecified), which Potency [1] is on record?
A: 42.6 µM (active)

Q: What about the Potency [2] of the same compound?
A: inactive

Q: And the Potency [3]?
A: inactive

Q: Which Potency [1] does the source give for `CCN(C(=O)CN1CCN(c2ccccc2O)CC1)c1c(N)n(Cc2ccccc2)c(=O)[nH]c1=O` here?
A: inactive

Q: What about the Potency [2] of the same compound?
A: inactive

Q: What about the Potency [3] of the same compound?
A: inactive

Q: And the Potency [4]?
A: inactive

Q: With `O=C(NCc1ccco1)c1ccc(Cn2c(=S)[nH]c3ccccc3c2=O)cc1` as the compound, how does the Potency [1] read?
A: inactive

Q: And the Potency [2]?
A: inactive

Q: And the Potency [3]?
A: 0.953 µM (active)

Q: And the Potency [4]?
A: inactive

Q: Which results are given for `O=C(O)c1cc(Nc2cc(Cl)c3nonc3c2[N+](=O)[O-])ccc1O`?
A: Potency [1]: 9.53 µM (active); Potency [15]: inactive; Potency [16]: inactive

Q: `CN1CCS/C1=C\C=C1/SC(=S)N(CC(=O)O)C1=O` was tested. Which Potency [1] did it give?
A: inactive

Q: And the Potency [2]?
A: 79.4 µM (active)

Q: What about the Potency [3] of the same compound?
A: inactive

Q: And the Potency [4]?
A: inactive

Q: Which results are given for `CCN1CCN(Cc2c(O)ccc3c2O/C(=C\C=C\c2ccccc2OC)C3=O)CC1`?
A: Potency [1]: inactive; activation [2]: 5.66% [at 17.1 µM, percent relative to cAMP agonist control]; Potency [3]: inactive

Q: Which Potency [1] does the source give for `CCC(C)n1c(=N)c(C#N)cc2c(=O)n3ccccc3nc21` (stereo unspecified) here?
A: inactive

Q: What about the activation [2] of the same compound?
A: -1.22% [at 17.1 µM, percent relative to cAMP agonist control]

Q: And the Potency [3]?
A: inactive

Q: What about the activity change, negative = inhibition [4] of the same compound?
A: -20.2% [at 30.8 µM]

Q: What does the source list for `CCOc1ccc2c(ccc(/C=C/c3cc(C)c4cccnc4c3O)[n+]2C)c1`?
A: Potency [1]: 60.1 µM (active); Potency [2]: 70.8 µM (active); Potency [3]: 42.6 µM (active)

Q: How did the Potency [1] turn out when `COc1ccc(-c2ncccc2OC(=O)C23CC4CC(CC(C4)C2)C3)cc1OC` was run?
A: inactive

Q: What about the activation [2] of the same compound?
A: 1.83% [at 17.1 µM, percent relative to cAMP agonist control]

Q: And the Potency [3]?
A: inactive

Q: And the activity change, negative = inhibition [4]?
A: -6.96% [at 30.8 µM]

Q: How did the Potency [1] turn out when `Fc1cc(F)cc(-c2c(-c3ccccc3)ncc3ccc(F)cc23)c1` was run?
A: inactive

Q: And the Potency [15]?
A: inactive

Q: And the Potency [16]?
A: inactive

Q: What does the source list for `COc1ccc(N2C(=O)[C@H]3CCC=C[C@H]3[C@@H]2c2ccccc2Br)cc1`?
A: Potency [1]: inactive; Potency [15]: inactive; Potency [16]: inactive

Q: Which results are given for `COC(=O)c1cc2oc(C)cc2n1Cc1cc(C)ccc1C`?
A: Potency [1]: inactive; Potency [2]: inactive; Potency [3]: inactive; Potency [4]: inactive

Q: With `COC(=O)c1ccc2nc(-c3ccc(F)cc3)c(Cc3ccccc3)n2c1` as the compound, how does the Potency [1] read?
A: inactive

Q: What about the Potency [15] of the same compound?
A: inactive

Q: What about the activation [16] of the same compound?
A: 19.8% [at 30.8 µM]
